Here are results for five molecules from PubChem BioAssay.

Calls of active or inactive are those of the source.

Assay [1] has as its system PRMT1 (protein arginine N-methyltransferase 1). The experiment in a line: small molecules binding arginine methyltransferase PRMT1 – biochemical, small-molecule microarray, 635 nm fluorescence, primary screen (AID 1088).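 Note: binding of Prmt1 protein to compounds spotted on small-molecule microarray slides.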 Conditions: higher = more signal.
A short description of assay [2]: growth effects on S. cerevisiae YJM789 – YJM789 clinical isolate, OD600, 24 h, basal, primary screen (AID 1089).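 Note: growth of clinical yeast isolate S. cerevisiae YJM 789 seeded 1000 cells per well; test concentration not given here.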 Conditions: higher = more signal, called active from +8 up or from −8 down.
Assay [3] can be described thus: S. pombe growth modifiers, basal conditions – strain 972, OD600, 24 h, no modulator, primary screen (AID 1090).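 Note: basal condition with compound alone and no growth modifier present; test concentration not given here.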 The following applies: S. pombe 972 growth, higher = more signal, called active from +8 up or from −8 down.
The nature of assay [4]: budding yeast growth modifiers under rapamycin – strain BY4716, OD600, 96 h, primary screen (AID 1091). Note: test concentration not given here. The following applies: S. cerevisiae BY4716 + rapamycin, higher = more signal, called active from +8 up or from −8 down.
The target of assay [5] is Torsin-1A-interacting protein 2 (Homo sapiens) (UniProt Q8NFQ8). Nature of the assay: small molecules binding lysate-expressed LULL1 – cell lysate, human LULL1 lysate, 635/667 nm fluorescence, primary screen (AID 1092).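 Note: probe is lysate of COS7 cells overexpressing human LULL1; score merges per-feature 667 nm fluorescence with signal-to-noise.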 The following applies: small-molecule microarray, hLULL1 lysate binding, 635 nm fluorescence; higher = more signal.
Chain of Torsin-1A-interacting protein 2 (Homo sapiens) (Q8NFQ8 whole entry, looked up): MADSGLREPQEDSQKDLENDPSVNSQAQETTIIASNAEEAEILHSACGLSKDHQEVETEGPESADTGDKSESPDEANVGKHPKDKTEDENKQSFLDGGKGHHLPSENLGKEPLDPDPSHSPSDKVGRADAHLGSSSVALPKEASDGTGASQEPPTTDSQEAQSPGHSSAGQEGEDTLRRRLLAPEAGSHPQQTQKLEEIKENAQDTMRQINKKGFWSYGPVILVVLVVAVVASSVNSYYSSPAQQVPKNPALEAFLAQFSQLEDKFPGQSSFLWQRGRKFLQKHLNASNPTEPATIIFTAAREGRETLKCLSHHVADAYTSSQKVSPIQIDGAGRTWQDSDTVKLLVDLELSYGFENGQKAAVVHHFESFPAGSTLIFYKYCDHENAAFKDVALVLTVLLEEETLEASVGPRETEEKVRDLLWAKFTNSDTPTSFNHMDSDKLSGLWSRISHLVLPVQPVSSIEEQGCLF
Assay [6] is described as follows: optical density change of DRC41 E. coli – strain DRC41, OD650, 24 h, E. coli filamentation project, primary screen (AID 1093).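 Note: MC1000 strain lacking acrAB efflux and sulA so SOS filamentation is blocked; test concentration not given here.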 Conditions: E. coli DRC41 growth, higher = more signal, called active from +8 up or from −8 down.
The nature of assay [7]: probe aLefty2 binding to arrayed compounds – biochemical, biotinylated probe, 635/667 nm fluorescence, primary screen (AID 1094).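 Note: score merges spot fluorescence near 667 nm with spot signal-to-noise ratio.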 Conditions: small-molecule microarray, higher = more signal.
In assay [8] the test system is Noggin (protein binding on small-molecule microarray). The experiment in a line: small molecules binding Noggin protein – biochemical, 635/667 nm fluorescence, primary screen (AID 1095).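 Note: score merges 667 nm feature fluorescence with signal to noise over triplicate slides.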 Conditions: 635 nm fluorescence, higher = more signal.
The target of assay [9] is Neurogenic locus notch homolog protein 3 (Homo sapiens) (UniProt Q9UM47). Nature of the assay: small molecules binding NOTCH3 protein – biochemical, 635/667 nm fluorescence, primary screen (AID 1096). Conditions: small-molecule microarray, 635 nm fluorescence, higher = more signal.
Chain of Neurogenic locus notch homolog protein 3 (Homo sapiens) (Q9UM47 whole entry, looked up): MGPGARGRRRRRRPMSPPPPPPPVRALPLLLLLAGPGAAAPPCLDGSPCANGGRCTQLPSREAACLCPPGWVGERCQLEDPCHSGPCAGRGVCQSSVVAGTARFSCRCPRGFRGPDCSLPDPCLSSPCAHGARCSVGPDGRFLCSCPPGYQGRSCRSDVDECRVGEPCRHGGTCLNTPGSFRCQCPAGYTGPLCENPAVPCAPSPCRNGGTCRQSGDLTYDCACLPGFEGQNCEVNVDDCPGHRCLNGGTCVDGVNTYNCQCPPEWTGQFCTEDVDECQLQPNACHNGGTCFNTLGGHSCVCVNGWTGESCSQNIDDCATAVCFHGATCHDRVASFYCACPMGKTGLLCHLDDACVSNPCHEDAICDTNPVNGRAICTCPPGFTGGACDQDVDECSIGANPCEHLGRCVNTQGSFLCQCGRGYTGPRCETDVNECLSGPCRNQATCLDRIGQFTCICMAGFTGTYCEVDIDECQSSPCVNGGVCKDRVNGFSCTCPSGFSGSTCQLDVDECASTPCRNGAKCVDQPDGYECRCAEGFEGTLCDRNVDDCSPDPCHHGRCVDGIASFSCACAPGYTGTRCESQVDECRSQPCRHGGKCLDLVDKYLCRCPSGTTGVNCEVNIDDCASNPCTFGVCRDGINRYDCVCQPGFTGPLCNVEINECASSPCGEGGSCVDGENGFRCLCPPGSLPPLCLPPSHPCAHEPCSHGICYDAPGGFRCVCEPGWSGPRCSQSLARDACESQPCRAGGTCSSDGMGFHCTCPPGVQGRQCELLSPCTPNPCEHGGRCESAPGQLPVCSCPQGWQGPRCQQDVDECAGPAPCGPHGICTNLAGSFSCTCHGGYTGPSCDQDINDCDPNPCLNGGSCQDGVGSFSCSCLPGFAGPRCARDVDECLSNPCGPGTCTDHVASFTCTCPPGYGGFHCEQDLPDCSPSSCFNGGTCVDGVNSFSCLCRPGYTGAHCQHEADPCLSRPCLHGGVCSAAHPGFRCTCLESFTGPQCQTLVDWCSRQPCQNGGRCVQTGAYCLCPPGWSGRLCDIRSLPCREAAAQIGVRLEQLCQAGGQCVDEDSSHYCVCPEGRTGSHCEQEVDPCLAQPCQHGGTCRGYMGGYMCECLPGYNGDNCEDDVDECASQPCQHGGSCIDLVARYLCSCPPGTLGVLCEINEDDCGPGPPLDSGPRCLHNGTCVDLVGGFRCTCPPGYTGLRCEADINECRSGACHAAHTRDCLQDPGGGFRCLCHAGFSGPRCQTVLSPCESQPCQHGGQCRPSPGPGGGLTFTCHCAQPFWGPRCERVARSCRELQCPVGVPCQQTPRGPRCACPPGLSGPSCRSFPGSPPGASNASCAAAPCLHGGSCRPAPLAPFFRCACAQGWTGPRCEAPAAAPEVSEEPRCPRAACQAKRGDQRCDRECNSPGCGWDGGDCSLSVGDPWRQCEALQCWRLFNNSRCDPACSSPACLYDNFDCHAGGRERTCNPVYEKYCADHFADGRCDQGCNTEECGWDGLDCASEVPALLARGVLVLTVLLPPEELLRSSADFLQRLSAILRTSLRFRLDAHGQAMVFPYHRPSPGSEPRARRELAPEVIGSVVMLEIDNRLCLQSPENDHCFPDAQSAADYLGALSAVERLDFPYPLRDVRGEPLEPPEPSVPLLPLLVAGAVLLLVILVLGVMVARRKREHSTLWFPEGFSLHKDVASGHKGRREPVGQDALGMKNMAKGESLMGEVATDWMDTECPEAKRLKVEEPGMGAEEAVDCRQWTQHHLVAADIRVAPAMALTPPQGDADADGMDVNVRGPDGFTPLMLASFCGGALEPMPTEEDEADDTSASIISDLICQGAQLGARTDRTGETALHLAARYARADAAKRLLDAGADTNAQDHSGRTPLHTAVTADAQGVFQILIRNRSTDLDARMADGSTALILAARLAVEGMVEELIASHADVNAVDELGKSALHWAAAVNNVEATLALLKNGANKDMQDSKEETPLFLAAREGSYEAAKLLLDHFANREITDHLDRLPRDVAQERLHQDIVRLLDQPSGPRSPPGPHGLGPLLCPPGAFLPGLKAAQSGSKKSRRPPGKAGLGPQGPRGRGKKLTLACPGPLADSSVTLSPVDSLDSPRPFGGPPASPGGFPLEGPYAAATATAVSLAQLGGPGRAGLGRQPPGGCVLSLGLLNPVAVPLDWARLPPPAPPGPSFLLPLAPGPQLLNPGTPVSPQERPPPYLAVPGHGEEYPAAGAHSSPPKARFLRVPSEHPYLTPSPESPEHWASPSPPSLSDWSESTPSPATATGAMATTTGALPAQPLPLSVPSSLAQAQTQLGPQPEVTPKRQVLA
Assay [10] is described as follows: probe aEGFR binding to arrayed compounds – biochemical, biotinylated probe, 635/667 nm fluorescence, primary screen (AID 1097).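 Note: probe is a biotinylated anti-EGFR antibody binding compounds printed on slides; score combines fluorescence near 667 nm and signal to noise of each spot.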 The following applies: small-molecule microarray, higher = more signal.
The test system of assay [11] is Plasmodium falciparum Sir2 (PF13_0152, Sir2A). Nature of the assay: Plasmodium falciparum Sir2A binding compounds – biochemical, small-molecule microarray, 635 nm fluorescence, primary screen (AID 1098).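 Note: score merges spot fluorescence intensity with its signal-to-noise ratio.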 The following applies: fluorescence 635 nm, higher = more signal.
Assay [12] is described as follows: probe aDKK1 binding to arrayed compounds – biochemical, biotinylated probe, 635/667 nm fluorescence, primary screen (AID 1099).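 Note: score merges 667nm spot fluorescence with signal to noise across triplicate slides; reference of the scale not given here.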 The following applies: small-molecule microarray, higher = more signal.
The nature of assay [13]: probe aCHRDL2 binding to arrayed compounds – biochemical, biotinylated probe, 635/667 nm fluorescence, primary screen (AID 1100). The following applies: small-molecule microarray, higher = more signal.
A short description of assay [14]: change in splice reporter luminescence, either direction, cell-based, HEK293, spliceosome inhibition project, primary screen (AID 1101).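 Note: HEK293 cells carrying a splicing-competent luciferase reporter gene; test concentration not given here.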 The following applies: HEK293 splicing luciferase reporter, 24 h, higher = more signal, called active from +8 up or from −8 down.
Assay [15] deals with Fibroblast growth factor 10 (Homo sapiens) (UniProt O15520). The experiment in a line: compounds binding fibroblast growth factor 10 – biochemical, small-molecule microarray, 635 nm fluorescence, primary screen (AID 1102). The following applies: FGF10 binding, fluorescence 635 nm, higher = more signal.
Chain of Fibroblast growth factor 10 (Homo sapiens) (O15520 whole entry, looked up): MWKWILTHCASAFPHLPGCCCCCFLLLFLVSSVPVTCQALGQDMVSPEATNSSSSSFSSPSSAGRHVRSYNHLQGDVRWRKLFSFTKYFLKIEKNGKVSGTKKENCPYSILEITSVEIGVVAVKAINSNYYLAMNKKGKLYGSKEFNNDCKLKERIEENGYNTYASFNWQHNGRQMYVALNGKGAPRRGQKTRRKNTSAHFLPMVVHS
Assay [16] has as its system glycogen synthase kinase-3 (GSK3A per assay name; protocol says GSK3B). Nature of the assay: compounds binding glycogen synthase kinase-3 – biochemical, small-molecule microarray, 635 nm fluorescence, GSK3A, primary screen (AID 1103). Note: the record names both GSK3A and GSK3B. The following applies: fluorescence 635 nm, higher = more signal.
Assay [17] deals with Epidermal growth factor receptor (Homo sapiens) (UniProt P00533). Nature of the assay: compounds binding epidermal growth factor receptor – biochemical, small-molecule microarray, 635 nm fluorescence, primary screen (AID 1104).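 Note: score merges 667 nm emission intensity with spot signal to noise over triplicate slides.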 The following applies: EGFR binding, higher = more signal.
Chain of Epidermal growth factor receptor (Homo sapiens) (P00533 whole entry, looked up): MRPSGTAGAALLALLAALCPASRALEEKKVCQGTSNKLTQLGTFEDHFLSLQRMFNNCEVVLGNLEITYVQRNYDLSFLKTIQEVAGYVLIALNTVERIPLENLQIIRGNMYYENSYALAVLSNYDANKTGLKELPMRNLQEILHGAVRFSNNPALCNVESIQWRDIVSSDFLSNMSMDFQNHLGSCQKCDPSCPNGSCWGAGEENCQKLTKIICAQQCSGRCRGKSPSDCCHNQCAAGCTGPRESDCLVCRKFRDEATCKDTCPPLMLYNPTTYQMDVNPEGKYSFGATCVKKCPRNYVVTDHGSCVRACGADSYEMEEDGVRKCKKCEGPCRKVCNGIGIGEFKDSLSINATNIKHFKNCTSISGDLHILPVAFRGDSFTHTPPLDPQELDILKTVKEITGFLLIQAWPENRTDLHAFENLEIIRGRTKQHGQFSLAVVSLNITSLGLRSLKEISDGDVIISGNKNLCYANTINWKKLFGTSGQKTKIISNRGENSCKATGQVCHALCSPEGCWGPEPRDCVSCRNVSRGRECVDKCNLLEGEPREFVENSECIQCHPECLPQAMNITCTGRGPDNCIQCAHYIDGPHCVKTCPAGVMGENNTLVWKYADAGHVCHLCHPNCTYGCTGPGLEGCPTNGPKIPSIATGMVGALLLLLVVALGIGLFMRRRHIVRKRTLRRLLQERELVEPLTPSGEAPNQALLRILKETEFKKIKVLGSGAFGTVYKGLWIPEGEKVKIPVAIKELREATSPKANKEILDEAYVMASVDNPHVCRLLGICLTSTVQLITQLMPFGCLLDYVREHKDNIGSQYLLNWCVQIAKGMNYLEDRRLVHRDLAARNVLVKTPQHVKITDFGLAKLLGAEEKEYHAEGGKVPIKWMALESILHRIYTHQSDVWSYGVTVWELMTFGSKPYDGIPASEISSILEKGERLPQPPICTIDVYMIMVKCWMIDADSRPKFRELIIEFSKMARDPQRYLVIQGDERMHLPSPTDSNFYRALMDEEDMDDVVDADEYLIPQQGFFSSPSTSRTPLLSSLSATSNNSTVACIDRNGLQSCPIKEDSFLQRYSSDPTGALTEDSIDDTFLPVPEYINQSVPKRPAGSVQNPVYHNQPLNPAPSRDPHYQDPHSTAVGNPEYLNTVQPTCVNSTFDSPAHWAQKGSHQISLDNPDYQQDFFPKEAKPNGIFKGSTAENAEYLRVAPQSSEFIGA
The target of assay [18] is Follistatin-related protein 3 (Homo sapiens) (UniProt O95633). The experiment in a line: compounds binding follistatin-related protein 3 – biochemical, small-molecule microarray, 635 nm fluorescence, primary screen (AID 1105).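 Note: score merges emission near 667 nm and signal to noise per printed spot across three slides.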 The following applies: FSTL3 binding, higher = more signal.
Chain of Follistatin-related protein 3 (Homo sapiens) (O95633 whole entry, looked up): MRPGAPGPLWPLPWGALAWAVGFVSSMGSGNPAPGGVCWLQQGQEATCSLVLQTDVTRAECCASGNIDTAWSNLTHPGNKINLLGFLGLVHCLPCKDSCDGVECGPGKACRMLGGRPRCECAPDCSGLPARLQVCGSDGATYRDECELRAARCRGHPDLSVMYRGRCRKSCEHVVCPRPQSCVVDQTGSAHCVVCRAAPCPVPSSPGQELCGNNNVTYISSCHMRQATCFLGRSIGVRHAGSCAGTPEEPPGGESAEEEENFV
The target of assay [19] is Dickkopf-related protein 1 (Homo sapiens) (UniProt O94907). Nature of the assay: small molecules binding DKK1 protein – biochemical, small-molecule microarray, 635 nm fluorescence scan, primary screen (AID 1106).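 Note: score merges emission near 667 nm with signal to noise over three replicate slides.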 Conditions: higher = more signal.
Chain of Dickkopf-related protein 1 (Homo sapiens) (O94907 whole entry, looked up): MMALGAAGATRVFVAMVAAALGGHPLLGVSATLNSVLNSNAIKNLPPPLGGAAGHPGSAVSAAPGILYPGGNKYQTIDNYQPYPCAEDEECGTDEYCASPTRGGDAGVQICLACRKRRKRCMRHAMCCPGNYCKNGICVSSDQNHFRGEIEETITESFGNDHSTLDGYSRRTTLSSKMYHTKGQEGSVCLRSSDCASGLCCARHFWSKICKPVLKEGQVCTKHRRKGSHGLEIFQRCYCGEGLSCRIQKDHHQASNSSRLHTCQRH
In assay [20] the test system is Inhibin beta A chain (activin A). Nature of the assay: small molecules binding activin A – biochemical, small-molecule microarray, 635 nm fluorescence scan, primary screen (AID 1107).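 Note: mouse activin A protein probed at 4.33 µg/mL on printed slides; score merges bound-protein fluorescence near 667 nm with spot signal-to-noise.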 The following applies: INHBA, higher = more signal.

As for `Cc1ccc(S(=O)(=O)N2[C@@H](c3ccccc3)C(C(=O)O)=CC[C@H]2c2ccccc2)cc1`, the composite z-score was -0.116 in assay [1]; 3.4 in [5]; -0.0096 in [7]; -0.208 in assay [8]; 0.622 in assay [9]; 0.0731 in assay [10]. Also, the composite z-score was 0.0714 in assay [11]; 0.153 in [12]; 0.431 in assay [13]; 0.476 in assay [15]; -0.0481 in assay [16]; 0.197 in assay [17]. Further, the results for the composite z-score in [18], in assay [19] and in [20] were 0.169, -0.454 and 0.512, respectively. Further, the z-score was -0.12 (inactive) in assay [2]; -0.422 (inactive) in [3]; 0.0034 (inactive) in assay [4]; -1.76 (inactive) in [6]; -0.258 (inactive) in assay [14].
Consider `CCCC[C@H]1OB(O)C[C@H]2C1=C(COC)C[C@H]1C(=O)N(Cc3ccccc3)C(=O)[C@H]12`, for which the composite z-score in [1] was -0.0448; in [5], 0.58; in [7] it was -0.113; in [8] it was 0.321; in assay [9], 0.75; in [10] it was -0.0958. Also, the composite z-score in [11] was -0.0105; in assay [12], 0.0752; in assay [13], -0.0346; in assay [15] it was 0.78; in assay [16], 0.261; in [17] it was 0.013. For the same molecule, the composite z-score in assay [18] turned out to be 1.1; in [19], 0.0988; in [20] it was 0.223. Also, the z-score in assay [2] was -0.776 (inactive); in [3], -1.69 (inactive); in [4], -1.69 (inactive); in assay [6], 2.71 (inactive); in [14], -1.27 (inactive).
In the case of `COc1cccc([C@H]2N[C@H](C(=O)O)CC[C@@H]2C)c1`, the composite z-score in assay [1] was -0.158; in assay [5], 0.0605; in [7], -0.23; in assay [8], 0.002; in assay [9], 0.202; in assay [10] it was -0.139. Also, the composite z-score in assay [11] was -0.406; in assay [12], -0.251; in assay [13], -0.136; in [15], -0.401; in assay [16] it was 0.0602; in assay [17] it was 0.194. The composite z-score was 0.0151 in [18], 0.0655 in assay [19] and 0.282 in [20]. The z-score was -0.535 (inactive) in [2]; -0.823 (inactive) in [3]; 0.48 (inactive) in [4]; 0.395 (inactive) in assay [6]; -1.94 (inactive) in [14].
For the molecule `C=CCNC(=O)[C@H]1[C@@H]2C(=O)O[C@@H](c3ccccc3)[C@@H](c3ccccc3)N2[C@@H](c2ccc(O)cc2)[C@]12C(=O)Nc1ccc(C#CCNC(N)=O)cc12`, the composite z-score in assay [1] was 0.0982; in [5], 1.87; in assay [7], -0.282; in assay [8], -0.643; in assay [9], -1.01; in [10] it was -0.216. Further, the composite z-score was 1.5 in assay [11]; 0.24 in assay [12]; 0.262 in assay [13]; -0.327 in assay [15]; -0.304 in [16]; -0.856 in assay [17]. Moreover, the composite z-score was -1.03 in [18], -0.351 in assay [19] and 0.323 in assay [20]. Further, the z-score in assay [2] was -0.396 (inactive); in [3], -0.37 (inactive); in assay [4] it was 0.402 (inactive); in [6], 2.18 (inactive); in assay [14] it was -0.335 (inactive).
As for `O=C1c2ccccc2[C@@]2(Cc3ccccc3N(CC(F)(F)F)C2=O)[C@H](c2ccc(CO)cc2)N1C1CCCCC1`, the composite z-score worked out at 0.778 in [1]; 1.08 in assay [5]; 0.0598 in assay [7]; 1.05 in assay [8]; 0.601 in [9]; 0.0376 in assay [10]. In addition, the composite z-score in assay [11] amounted to 0.208; in assay [12] it was 0.117; in assay [13] it was 0.0803; in assay [15], 0.982; in assay [16] it was 0.88; in [17], 0.229. Also, the composite z-score in assay [18] is 0.95; in assay [19], 1.02; in [20] it was 0.801. The z-score was 0.315 (inactive) in assay [2]; -0.958 (inactive) in assay [3]; -1.99 (inactive) in assay [4]; 0.825 (inactive) in assay [6]; -0.189 (inactive) in [14].
